Assay results as given in PubChem BioAssay.
Activity calls are given as the source filed them. Unless noted, the rule behind the calls is not given here.

Key:
[1] = A549 cell viability effects, profiling panel, calcein-AM fluorescence, 48 h, basal (AID 1162); conditions: higher = more signal; note: test concentration not given here
[2] = adipocyte viability effects, profiling panel, cell-based, 3T3-L1 adipocytes, calcein-AM fluorescence, 48 h, basal (AID 1163); conditions: 3T3-L1 adipocytes viability, higher = more signal; note: test concentration not given here
[3] = HepG2 cell viability effects, profiling panel, calcein-AM fluorescence, 48 h, basal (AID 1164); conditions: higher = more signal; note: test concentration not given here
[4] = MM1S cell viability effects, profiling panel, calcein-AM fluorescence, 48 h, basal (AID 1165); conditions: higher = more signal;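 note: viability of MM1S multiple myeloma cells under basal unstimulated conditions; test concentration not given here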
[5] = basal RPMI8226 viability, no added stimulus, profiling panel, cell-based, calcein-AM fluorescence, 48 h, PK04 Diversity Set (AID 1166); conditions: RPMI8226 myeloma viability, higher = more signal;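 note: cells grown under basal conditions without added stimulus; test concentration not given here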
[6] = basal HepG2 mitochondrial membrane potential changes, profiling panel, cell-based, JC-1 fluorescence, 24 h, 100 nL compound (AID 1167); conditions: higher = more signal; note: test concentration not given here
[7] = basal 3T3-L1 adipocyte mitochondrial potential changes, profiling panel, cell-based, JC-1 fluorescence, 3T3-L1 adipocytes, 24 h, 100 nL compound (AID 1168); conditions: JC-1 mitochondrial fluorescence, higher = more signal, called active from +8 up or from −8 down; note: test concentration not given here
[8] = basal RPMI8226 mitochondrial membrane potential changes, profiling panel, cell-based, JC-1 fluorescence, 24 h, 100 nL compound (AID 1169); conditions: RPMI8226 myeloma, JC-1 mitochondrial potential fluorescence, higher = more signal; note: test concentration not given here
[9] = basal MM1S mitochondrial membrane potential changes, profiling panel, cell-based, JC-1 fluorescence, 24 h, 100 nL compound (AID 1170); conditions: higher = more signal; note: test concentration not given here
[10] = A549 lung cancer cell viability effects, profiling panel, resazurin fluorescence, 24 h, PK04 Diversity Set (AID 1171); conditions: higher = more signal, called active from +8 up or from −8 down; note: test concentration not given here
[11] = HepG2 liver cancer cell viability effects, profiling panel, resazurin fluorescence, 24 h, PK04 Diversity Set (AID 1172); conditions: higher = more signal; note: test concentration not given here
[12] = basal S. cerevisiae growth modulation, no modifier, primary screen, OD600, strain BY4716, 24 h, basal condition (AID 1173); conditions: OD600, 24 h, higher = more signal, called active from +8 up or from −8 down
[13] = MM1S myeloma cell viability, profiling panel, resazurin fluorescence, basal, 24 h, PK04 Diversity Set (AID 1174); conditions: higher = more signal, called active from +8 up or from −8 down;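 note: MM1S multiple myeloma cell line; test concentration not given here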
[14] = biological target: Dihydroorotate dehydrogenase (quinone), mitochondrial (Plasmodium falciparum (isolate 3D7)) (UniProt Q08210); assay: PfDHODH enzyme inhibitors, primary screen, biochemical, C-terminal His tag, absorbance 600 nm (AID 1175); conditions: DCIP absorbance 600 nm, higher = more signal, called active from +8 up or from −8 down;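 note: recombinant parasite enzyme with a five histidine tag at its C terminus; test concentration not given here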
[15] = P. aeruginosa biofilm formation inhibitors, primary screen, strain PAO1, LB-PBS medium, absorbance 600 nm (AID 1176); note: test concentration not given here; conditions: P. aeruginosa PAO1 growth/biofilm, A600, 12 h; higher = more signal
[16] = S. cerevisiae RM11-1a growth modifiers, primary screen, strain RM11-1a, OD600, basal, 24 h (AID 1177); conditions: OD600, 24 h, higher = more signal, called active from +8 up or from −8 down;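 note: cultures grown under basal conditions with no added stressor; test concentration not given here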
[17] = E. coli acrAB mutant growth effects, primary screen, E. coli filamentation inducers, strain DRC39, OD650, 24 h (AID 1178); conditions: higher = more signal, called active from +8 up or from −8 down;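 note: growth measured as culture turbidity by optical density at 650 nm; test concentration not given here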
[18] = E. coli acrAB mutant growth effects, primary screen, E. coli filamentation inducers, strain DRC39, OD650, 48 h (AID 1179);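 note: screen aims at cell division blockers that make cells filament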; conditions: E. coli DRC39 delta-acrAB growth, higher = more signal, called active from +8 up or from −8 down
[19] = RPMI8226 myeloma cell viability, profiling panel, resazurin fluorescence, basal, 24 h, PK04 Diversity Set (AID 1180); conditions: higher = more signal;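 note: RPMI8826 multiple myeloma cell line at 5000 cells per well; test concentration not given here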
[20] = biological target: E3 ubiquitin-protein ligase XIAP (Homo sapiens) (UniProt P98170); assay: XIAP binders, primary screen, biophysical, small-molecule microarray, fluorescence 635 nm (AID 1181); conditions: small-molecule microarray binding, higher = more signal;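 note: score merges 667 nm emission and signal to noise over triplicate slides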
E3 ubiquitin-protein ligase XIAP (Homo sapiens), sequence (P98170 whole entry, looked up): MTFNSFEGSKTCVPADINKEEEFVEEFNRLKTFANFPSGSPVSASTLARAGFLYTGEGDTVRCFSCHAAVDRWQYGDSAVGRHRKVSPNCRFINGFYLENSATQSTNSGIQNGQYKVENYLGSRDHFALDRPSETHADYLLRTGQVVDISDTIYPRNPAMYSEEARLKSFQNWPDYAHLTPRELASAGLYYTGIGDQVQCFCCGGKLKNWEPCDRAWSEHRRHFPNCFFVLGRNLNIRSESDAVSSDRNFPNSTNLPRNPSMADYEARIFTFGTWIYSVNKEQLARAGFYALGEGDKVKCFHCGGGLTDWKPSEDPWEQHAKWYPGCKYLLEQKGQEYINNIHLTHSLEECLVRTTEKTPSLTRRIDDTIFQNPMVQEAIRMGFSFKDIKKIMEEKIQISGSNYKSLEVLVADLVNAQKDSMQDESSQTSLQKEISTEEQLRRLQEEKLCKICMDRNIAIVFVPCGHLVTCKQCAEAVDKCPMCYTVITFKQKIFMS

Dihydroorotate dehydrogenase (quinone), mitochondrial (Plasmodium falciparum (isolate 3D7)), sequence (Q08210 whole entry, looked up): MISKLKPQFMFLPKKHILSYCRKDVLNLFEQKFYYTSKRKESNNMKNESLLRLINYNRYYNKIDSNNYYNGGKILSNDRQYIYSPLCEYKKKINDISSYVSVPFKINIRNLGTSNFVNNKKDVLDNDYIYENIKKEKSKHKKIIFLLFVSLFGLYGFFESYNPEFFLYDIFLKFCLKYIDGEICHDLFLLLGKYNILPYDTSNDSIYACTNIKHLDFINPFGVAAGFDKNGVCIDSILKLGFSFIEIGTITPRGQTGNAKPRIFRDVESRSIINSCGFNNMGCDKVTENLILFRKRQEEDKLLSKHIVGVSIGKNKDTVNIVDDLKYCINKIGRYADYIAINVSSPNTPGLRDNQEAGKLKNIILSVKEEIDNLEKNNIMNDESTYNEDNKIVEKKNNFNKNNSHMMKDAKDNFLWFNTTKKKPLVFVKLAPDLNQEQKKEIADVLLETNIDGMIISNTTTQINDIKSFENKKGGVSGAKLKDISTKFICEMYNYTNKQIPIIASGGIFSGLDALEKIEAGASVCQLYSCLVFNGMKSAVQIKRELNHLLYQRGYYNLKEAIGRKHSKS

| Compound | z-score [1] | z-score [2] | z-score [3] | z-score [4] | z-score [5] | z-score [6] | z-score [7] | z-score [8] | z-score [9] | z-score [10] | z-score [11] | z-score [12] | z-score [13] | composite z-score [14] | z-score [15] | z-score [16] | z-score [17] | z-score [18] | z-score [19] | composite z-score [20] |
| --- | --- | --- | --- | --- | --- | --- | --- | --- | --- | --- | --- | --- | --- | --- | --- | --- | --- | --- | --- | --- |
| CO[C@H]1O[C@H](CO)[C@@H](OC(=O)Nc2ccccc2-c2ccccc2)[C@H](OC(=O)Nc2ccc3c(c2)OCO3)[C@@H]1OC(=O)Nc1ccc2c(c1)OCO2 | 0.105 | -1.46 | -1.05 | -1.49 | -1.84 | -0.467 | 1.34 (inactive) | -0.363 | -0.263 | -1.77 (inactive) | -1.18 | 1.03 (inactive) | -1.38 (inactive) | -0.289 (inactive) | 1.86 (inactive) | 2.9 (inactive) | 0.999 (inactive) | -0.124 (inactive) | -1.12 | 0.227 |
| O=C1O[C@@H](c2ccccc2)[C@@H](c2ccccc2)N2[C@@H](c3ccc(O)cc3)[C@]3(C(=O)Nc4ccc(C#CCCO)cc43)[C@@H](C(=O)NC[C@H](O)c3ccccc3)[C@H]12 | 0.479 | 0.269 | 0.333 | -0.121 | 0.671 | -1.93 | -1.16 (inactive) | 0.198 | -0.667 | 0.588 (inactive) | 1.29 | -0.169 (inactive) | 0.214 (inactive) | 0.129 (inactive) | -0.192 (inactive) | 0.376 (inactive) | 0.6 (inactive) | 0.242 (inactive) | 1.33 | 0.363 |
| CCOC(=CC(=O)OC)CC(O)c1cccc(Cl)c1 (stereo not given) | 0.738 | 0.342 | -0.0117 | 0.221 | -1.15 | 0.363 | 0.0253 (inactive) | -0.0603 | -0.69 | 0.0735 (inactive) | 0.217 | -8.62 (active) | -0.0412 (inactive) | -1.92 (inactive) | 0.16 (inactive) | -2.91 (inactive) | 0.121 (inactive) | 1.08 (inactive) | 0.404 | -0.0091 |
| CN(C)CCCN1C(=O)[C@@]2(c3ccc([N+](=O)[O-])cc3)CC(=O)N(CC34CC5CC(CC(C5)C3)C4)[C@@H]2c2ccc(CO)cc21 | 2.86 | 0.338 | 0.28 | -0.18 | 0.621 | 0.474 | 1.38 (inactive) | -0.0069 | 0.41 | -0.928 (inactive) | -0.349 | 0.24 (inactive) | -0.752 (inactive) | -7.42 (inactive) | -0.121 (inactive) | 0.536 (inactive) | 0.384 (inactive) | 0.567 (inactive) | -0.959 | -0.02 |
| NC(=O)NCC#Cc1ccc2c(c1)[C@]1(C(=O)N2)[C@H](C(=O)O)[C@H]2C(=O)O[C@H](c3ccccc3)[C@H](c3ccccc3)N2[C@@H]1c1ccccc1OCCO | 0.789 | 1.03 | 0.728 | 1.33 | 1.35 | -0.867 | -0.377 (inactive) | -0.0612 | 0.997 | 0.877 (inactive) | 1.03 | -1.81 (inactive) | 0.837 (inactive) | -0.988 (inactive) | 2.75 (inactive) | -0.888 (inactive) | 0.525 (inactive) | 1.16 (inactive) | 1 | -0.0599 |
| Cc1ccc(F)cc1S(=O)(=O)N[C@@H]1CCN(Cc2ccc(OC(C)C)cc2)C1 | 0.0197 | -0.382 | -0.867 | -2.58 | -0.974 | -1.41 | 0.0582 (inactive) | 0.0721 | -1.87 | -0.26 (inactive) | -0.917 | -8.98 (active) | -2.09 (inactive) | -0.0588 (inactive) | -0.225 (inactive) | 0.652 (inactive) | -20 (active) | -19.8 (active) | -0.945 | -0.0794 |
| C=CCOC(=O)[C@@H]1[C@H]2C(=O)O[C@H](c3ccccc3)[C@H](c3ccccc3)N2[C@H](c2ccc(OCCOC(=O)[C@H]3C[C@H]4C(=O)N[C@@H](CCCCN(C)C)C(=O)N4[C@H]3c3cccc(OCCO)c3)cc2)[C@@]12C(=O)Nc1ccc(I)cc12 | 0.0169 | -0.859 | -0.102 | -0.671 | -0.654 | -0.89 | 1.12 (inactive) | -0.374 | -1.19 | -0.299 (inactive) | -0.999 | 2.24 (inactive) | -0.302 (inactive) | 0.26 (inactive) | 2.57 (inactive) | 1.17 (inactive) | -0.0783 (inactive) | -0.0986 (inactive) | -0.209 | -0.202 |
| CC(C)N1CC=CC23O[C@@H]4C=CCOC(=O)[C@@H]4[C@H]2C(=O)N(C(C)CO)[C@@H]3C1=O (stereo not given in full) | -0.327 | -0.153 | -0.719 | 1.15 | -0.186 | -0.664 | -0.668 (inactive) | -0.166 | 0.462 | 0.226 (inactive) | 0.629 | 0.433 (inactive) | 0.273 (inactive) | -0.218 (inactive) | 0.578 (inactive) | -0.603 (inactive) | 0.17 (inactive) | -0.155 (inactive) | 0.0803 | 0.226 |
| O=C1O[C@@H](c2ccccc2)[C@@H](c2ccccc2)N2[C@@H](c3ccccc3OCCO)[C@]3(C(=O)Nc4ccccc43)[C@@H](C(=O)NC[C@H](O)c3ccccc3)[C@H]12 | -1.53 | 0.0155 | -3.94 | -3.32 | -4.54 | -1.64 | 0.305 (inactive) | -1.22 | -2.09 | -1.99 (inactive) | -1.03 | 0.587 (inactive) | -6.16 (inactive) | 1.65 (inactive) | 2.05 (inactive) | 3.08 (inactive) | -0.0586 (inactive) | 0.495 (inactive) | -6.99 | 0.311 |
